Among the data in PubChem BioAssay (EPA / NIEHS) are outcome values, retold here.

Records with an inconclusive call do not appear. Active and inactive are the calls of the source. The calls were made as follows: active = hit-call score of the fitted dose curve at least 0.9, where 1 is the maximum; inconclusive = response in the unintended direction; inactive = score below 0.9.

The assay in a line: Tanguay_ZF_120hpf_NC_legacy: (Legacy) Oregon State University Tanguay Lab 120 Hour Post-fertilization zebrafish Assay for Notochord and Tail Malformation (AID 2283656). On the procedure: Tanguay_ZF_120hpf_legacy is a whole embryo, multiplexed endpoint assay using zebrafish larvae exposed for 120 hours post fertilization on a 96-well plate.Tanguay_ZF_120hpf_NC_legacy is one of one assay component(s) measured or calculated from the Tanguay_ZF_120hpf_legacy assay. It is designed to make measurements of zebrafish development as detected with brightfield microscopy of developing zebrafish embryos.Data from the assay component Tanguay_ZF_120hpf_NC_legacy was analyzed into 1 assay endpoints. This assay endpoint, Tanguay_ZF_120hpf_NC_legacy, was analyzed in the positive analysis fitting direction relative to DMSO as the negative control and baseline of activity. Using a type of morphology reporter, gain-of-signal activity can be used to understand changes in developmentals as they relate to the whole embryo. To generalize the intended target to other relatable targets, this assay endpoint is annotated to the zebrafish development intended target family, where the subfamily is embryonic notochord morphogenesis.
Zebrafish husbandry: Tropical 5D wild-type adult zebrafish were housed in at an approximate density of 1000 per 100 gallon tank at the Sinnhuber Aquatic Research Laboratory, Oregon State University, Corvallis, OR. Each tank was kept at standard laboratory conditions of 28C on a 14-h light/10-h dark photoperiod in fish water consisting of reverse osmosis water supplemented with a commercially available salt (Instant Ocean). Spawning funnels were placed into the tanks the night prior, and embryos were collected and staged. To increase bioavailability, the chorion was enzymatically removed using pronase (63.6mg/ml, >/= 3.5U/mg, Sigma-Aldrich: P5147) at 4 hours post fertilization (hpf) using a custom automated dechorionator.Chemical exposures: Six hpf dechorionated embryos were placed 1 embryo per well in a 96-well plate prefilled with 90 ul of EM using automated embryo placement systems (AEPS). Ten microliters of each row of dilution plate 2 was added to 2 exposure plates. The final DMSO concentration used was 0.64% (vol/vol). Thirty-two embryos were also exposed to 5uM trimethyltin chloride (positive control). Plates were sealed to prevent evaporation and foil covered to reduce light exposure and kept in a 28C incubator. Embryos were statically exposed until 120 hpf. At 24 hpf, embryos were assessed for photomotor response using a custom photomotor response analysis tool (PRAT) and for developmental toxicity endpoints (MO24: mortality at 24 hpf, DP: developmental progression, SM: spontaneous movement, and NC: notochord distortion). At 120 hpf, locomotor activity was measured using Viewpoint Zebralab and assessed for 18 endpoints. Zebrafish acquisition and analysis program (ZAAP), a custom program designed to inventory, acquire, and manage zebrafish data, was used to collect developmental endpoints as either present or absent (i.e., binary responses were recorded). If mortality occurred for an embryo (at either 24 or 120 hpf), the non-mortality endpoints were not measured.
`CCC(=O)Nc1ccc(Cl)c(Cl)c1`: the molecule was classed as inactive. Consider `CN1COCN(Cc2cnc(Cl)s2)C1=N[N+](=O)[O-]`, for which the molecule was classed as inactive.

In the case of `CCOP(=S)(Oc1cnc(C(C)(C)C)nc1)OC(C)C` (stereo not given), the call was inactive.

As to `CN(C)NC(=O)CCC(=O)O`, the result was inactive. `CCOP(=S)(OCC)OC(Cl)C(Cl)(Cl)Cl` (stereo not given): the call was inactive.

In the case of `CCCOCC(=Nc1ccc(Cl)cc1C(F)(F)F)n1ccnc1`, the molecule was called inactive. Consider `C=C(C)[C@H]1Cc2c(ccc3c2O[C@@H]2COc4cc(OC)c(OC)cc4[C@@H]2C3=O)O1`, for which the call was inactive. As for `CCc1cccc(CC)c1N(COC)C(=O)CCl`, the call was inactive. Regarding `CCc1cccc(C)c1N(C(=O)CCl)C(C)COC` (stereo not given), the molecule was classed as inactive. For the molecule `CCCOc1nn(C(=O)NS(=O)(=O)c2ccccc2C(=O)OC)c(=O)n1C`, the outcome was inactive. As for `CC(COc1ccc(Oc2ccccc2)cc1)Oc1ccccn1` (stereo not given), the entry is “inactive”. As for `CNC(=O)ON=C(C)SC`, the call was inactive.

For the molecule `CCCCN(CC)c1c([N+](=O)[O-])cc(C(F)(F)F)cc1[N+](=O)[O-]`, the result was inactive. Consider `CCCCOC(=O)[C@@H](C)Oc1ccc(Oc2ccc(C#N)cc2F)cc1`, for which the molecule was called inactive.

For `CCC(CC)Nc1c([N+](=O)[O-])cc(C)c(C)c1[N+](=O)[O-]`, the call was inactive. On to `COP(=O)(OC)SCn1c(=O)oc2cc(Cl)cnc21`, for which the outcome was inactive. `CCOP(=S)(OCC)Oc1cc(C)nc(C(C)C)n1`: the call was inactive. Take `CC(C)[C@H](C(=O)O[C@H](C#N)c1cccc(Oc2ccccc2)c1)c1ccc(Cl)cc1`: the result was inactive. Take `CNC(=O)ON=C(SC)C(=O)N(C)C`: the molecule was classed as inactive. In the case of `COc1cccc(C(=O)NN(C(=O)c2cc(C)cc(C)c2)C(C)(C)C)c1C`, the call was inactive.

Consider `CC(C)N(C(=O)SCC(Cl)=C(Cl)Cl)C(C)C`, for which the molecule was called inactive. On to `C#CC(C)(C)NC(=O)c1cc(Cl)cc(Cl)c1`, for which the molecule was called inactive. With `CNC(=O)Oc1cccc2c1OC(C)(C)O2`, the call was inactive. Turning to `CSC1=N[C@@](C)(c2ccccc2)C(=O)N1Nc1ccccc1`, the result was inactive.

Regarding `CC(C1CC1)C(O)(Cn1cncn1)c1ccc(Cl)cc1` (stereo not given), the outcome was inactive. For the molecule `CCOP(=O)(OCC)Oc1cc(C)nc(C(C)C)n1`, the molecule was classed as inactive. Take `CCOP(=S)(OCC)SCCSCC`: the molecule was classed as inactive. Consider `Nc1c(Cl)cc([N+](=O)[O-])cc1Cl`, for which the outcome was inactive. With `CN(C)[C@@H]1C(=O)C(C(N)=O)=C(O)[C@@]2(O)C(=O)C3=C(O)c4c(O)cccc4[C@@](C)(O)[C@H]3[C@H](O)[C@@H]12`, the result was inactive. As to `CC1(C(=O)Nc2ccc(O)c(Cl)c2Cl)CCCCC1`, the molecule was classed as inactive. Take `CN(C)C(=O)Nc1cccc(C(F)(F)F)c1`: the result was inactive.

On to `CCc1cnc(C2=NC(C)(C(C)C)C(=O)N2)c(C(=O)O)c1` (stereo not given), for which the result was inactive. In the case of `COP(=O)(OC)OC(Br)C(Cl)(Cl)Br` (stereo not given), the molecule was called inactive. The result for `CCOP(=S)(OCC)Oc1ccc2c(C)c(Cl)c(=O)oc2c1` reads “inactive”; that for `N#CSCSC#N`, “inactive”. With `CCCSP(=O)(OCC)SCCC`, the molecule was called inactive. As for `CC1=NNC(=O)N(/N=C/c2cccnc2)C1`, the call was inactive. Regarding `CCOP(=S)(OCC)Oc1ccc([N+](=O)[O-])cc1`, the outcome was inactive. As to `COc1cc(OC)nc(Sc2cccc(Cl)c2C(=O)O)n1`, the molecule was called inactive.

Consider `Cc1ccn2nc(S(=O)(=O)Nc3c(F)cccc3F)nc2n1`, for which the molecule was classed as inactive.
